# Data: PubChem BioAssay (NCI)
# The panel holds about 83,000 compounds, 20% with a hit somewhere; the sample as a whole holds those more often.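 Interpretation: 100, growth as untreated; towards 0, rising growth inhibition; 0, no net growth; 0 to -100, cell death. Compounds scoring below 10 were considered active.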 A number with no mark means an inactive call. Calls of active or inactive are those of the source.
# Experiments:
# Experiment in all cases: NCI-60 one-dose screen, 48 h (100 = growth as untreated, 0 = no growth, -100 = all killed)
# Conditions in all cases: 10 µM unless noted
# SR leukemia = system: SR leukemia
# RPMI-8226 leukemia = system: RPMI-8226 leukemia
# OVCAR-8 ovarian = system: OVCAR-8 ovarian
# OVCAR-5 ovarian = system: OVCAR-5 ovarian
# OVCAR-4 ovarian = system: OVCAR-4 ovarian
# SK-OV-3 ovarian = system: SK-OV-3 ovarian
# IGROV1 ovarian = system: IGROV1 ovarian
# OVCAR-3 ovarian = system: OVCAR-3 ovarian
# HS 578T breast = system: HS 578T breast
# NCI/ADR-RES ovarian = system: NCI/ADR-RES ovarian
# T-47D breast = system: T-47D breast
# MDA-MB-435 melanoma = system: MDA-MB-435 melanoma
# SW-620 colon = system: SW-620 colon
# MCF7 breast = system: MCF7 breast
# HCT-116 colon = system: HCT-116 colon
# HCC-2998 colon = system: HCC-2998 colon
# KM12 colon = system: KM12 colon
# BT-549 breast = system: BT-549 breast
Compound,growth (SR leukemia),growth (RPMI-8226 leukemia),growth (OVCAR-8 ovarian),growth (OVCAR-5 ovarian),growth (OVCAR-4 ovarian),growth (SK-OV-3 ovarian),growth (IGROV1 ovarian),growth (OVCAR-3 ovarian),growth (HS 578T breast),growth (NCI/ADR-RES ovarian),growth (T-47D breast),growth (MDA-MB-435 melanoma),growth (SW-620 colon) [%],growth (MCF7 breast),growth (HCT-116 colon),growth (HCC-2998 colon),growth (KM12 colon),growth (BT-549 breast)
CC(=O)Nc1ccc(S(=O)(=O)N2C(=O)CCC2C(=O)Nc2ccc(Br)cc2)cc1 (stereo not given),16.9%,10.1%,47.5%,77.5%,25.5%,69.2%,37.4%,24.4%,56.6%,41.8%,1.46% (active),27.6%,38.2,9.58% (active),19.5%,49.4%,23.1%,
CC(=O)OCC1OC(OCC2OC(OC(C)=O)C(OC(C)=O)C(OC(C)=O)C2OC(C)=O)C(OC(C)=O)C(OC(C)=O)C1OC(C)=O (stereo not given),98%,99.3%,95.2%,101%,107%,89.9%,106%,109%,97.2%,101%,,104%,105,94.9%,99%,96.2%,108%,100%
COc1ccc(-c2nc3sccn3c2-c2ccnc(NCCNS(=O)(=O)c3ccc(C(F)(F)F)cc3)n2)cc1,11.6%,8.83% (active),7.86% (active),59%,15.9%,29.6%,16.2%,2.1% (active),41%,9.11% (active),-11.8% (active),2.65% (active),33.7,8.53% (active),10%,23.7%,4.4% (active),
CCCCCCCN(CCCCCCC)C(=N)c1ccc(OC)c2ccccc12,-48.6% (active),-48.8% (active),-66.3% (active),-82.4% (active),-98% (active),-68.2% (active),-73.5% (active),-94.6% (active),-60.6% (active),-75.7% (active),-72.9% (active),,,-74.4% (active),-86.7% (active),-92.5% (active),-84.3% (active),-7.55% (active)
C[N+](C)(C)c1ccc(CC2c3ccccc3-c3ccccc32)cc1,85%,68.6%,85.7%,86.1%,85.2%,75.3%,64.4%,67%,4.68% (active),107%,51.1%,,86.2,84.1%,73.3%,88.8%,77%,
CCOC(=O)c1ccccc1NC(c1ccccc1)c1ccc2cccnc2c1O (stereo not given),17.7%,17.5%,17%,53.7%,21.5%,14.1%,41.8%,32.6%,71.6%,11.9%,,39.4%,37.5,16.1%,27.3%,51.8%,29.8%,17.9%
CCn1c(=O)c2c(=O)c3c4c(oc3oc2c2ccccc21)C(=O)c1ccccc1C4=O,80.8%,33.5%,10.2%,118%,-99.5% (active),102%,68.3%,-16.3% (active),93.7%,45.8%,-9.96% (active),,73.5,61.9%,34.6%,101%,86.6%,
O=S(=O)(NCCCNc1nccc(-c2c(-c3ccccc3)nc3sccn23)n1)c1ccc(F)cc1,34.6%,38.8%,26.2%,111%,36.2%,59.1%,32.9%,49.6%,72%,22.4%,7.39% (active),16.5%,53.8,31.6%,25.9%,86.4%,39.4%,
Nc1cccc2c1CN(C1CCC(=O)NC1=O)C2=O (stereo not given),71.8%,109%,81.1%,95.6%,105%,93.1%,29.8%,108%,112%,104%,97.5%,,95.6,94.5%,114%,,98.1%,105%
COC(=O)[C@H]1[C@H](OC)[C@@H](OC(=O)/C=C/c2ccncc2)CC2CN3CCc4c([nH]c5cc(OC)ccc45)[C@@H]3C[C@@H]21 (stereo not given in full),78.3%,57.4%,81%,106%,60.8%,89.1%,85.2%,89.8%,77.5%,81.8%,36.8%,77.9%,74,55.9%,61.1%,122%,93.6%,
Clc1nc2ccccc2nc1CI,8.99% (active),77.6%,90.4%,109%,94.3%,104%,72.7%,123%,115%,98.9%,108%,89.2%,36.3,91.1%,23%,117%,104%,
CCCOC(=O)C1(O)CCCC1,94.4%,96.5%,102%,87.2%,102%,111%,107%,129%,,108%,97.2%,,104,97.9%,97.3%,108%,116%,
COc1ccc(OC)c(C(=O)c2oc3ccc(Br)cc3c2N)c1,10.2%,-16.5% (active),16.6%,45.5%,49.4%,-6.27% (active),41.2%,3.65% (active),,15.1%,37.9%,-64.7% (active),16.2,15.5%,16.8%,36.9%,30.6%,27.8%
O=C(O)Cc1ccc2c(c1)Cc1cccnc1O2,96.8%,105%,103%,101%,101%,103%,96.6%,108%,107%,,89.3%,103%,106,94.6%,100%,99%,98.7%,101%
Cc1ccc(S(=O)(=O)OC2COCOC2C(OS(=O)(=O)c2ccc(C)cc2)C2OCOCC2OS(=O)(=O)c2ccc(C)cc2)cc1 (stereo not given),96.2%,107%,103%,101%,118%,107%,110%,110%,107%,110%,,108%,108,103%,105%,113%,107%,
COc1cccc(C2CC(=O)Nc3c2c(C)nn3-c2nc3ccccc3[nH]2)c1OC (stereo not given),33.2%,70.4%,55%,114%,74.4%,79.9%,3.88% (active),74%,,73.2%,64.5%,58.5%,77.1,62.5%,36.2%,120%,67.9%,87.1%
